Results on 38 compounds are retold here after PubChem BioAssay (NCI).

“And” between values parts separate entries of the source, which are not always exact repeats. Equal entries are not always repeated. Compounds without any hit were thinned out: in the full panel of roughly 83,000, 20% have a hit.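 Interpretation: 100, growth as untreated; towards 0, rising growth inhibition; 0, no net growth; 0 to -100, cell death. Compounds scoring below 10 were considered active.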 The source made the active and inactive calls.

This experiment concerns IGROV1 ovarian. Description: NCI-60 one-dose screen, 48 h (100 = growth as untreated, 0 = no growth, -100 = all killed). Conditions: 10 µM unless noted.
Consider `Cc1ccc(S(=O)(=O)NCCCNc2nccc(-c3[nH]c(-c4ccccc4)nc3-c3ccc(F)c(O)c3)n2)cc1`, for which the growth is 99% (inactive).
Next, `COc1cc(-c2nc(-c3ccccc3)[nH]c2-c2ccnc(NCCCNS(=O)(=O)c3ccc(C(F)(F)F)cc3)n2)ccc1Cl`: 59.6% (inactive) and 51.8% (inactive); `C#C[C@]1(O)CC[C@H]2[C@@H]3CC=C4c5sc(Nc6ncccc6C)nc5CC[C@]4(C)[C@H]3CC[C@@]21C`: 40% (inactive); `CCOC(=O)c1c(NC(=O)c2cccc(C(F)(F)F)c2)sc2c3c(ccc12)OCN(C)C3`: -78.7% (active).
The figure for `COc1ccc(/C=N/NC(=O)CSc2nc(-c3cnccn3)cc(-c3cccs3)c2C#N)cc1` is 90.7% (inactive); for `CCCCCCN1C=C/C(=C\C(=O)n2ccc3ccccc32)c2ccccc21` it is 42.9% (inactive); for `Cc1ccc(C(=O)CSc2nc3ccccc3c(=O)n2C)cc1` it is 71.1% (inactive).
The figure for `O=C(CCCCCCNC(=O)C(O)(O)C(F)(F)F)Nc1ccc(-c2ccccc2)cc1` is 14.3% (inactive); for `COc1ccc(C2CC(c3cccc(OCCCCOc4cccc(C5=NN(C(C)=O)C(c6ccc(OC)cc6)C5)c4)c3)=NN2C(C)=O)cc1` (stereo not drawn) it is 83.8% (inactive).
As for `Cn1cc(-c2nc(N)nnc2-c2c[nH]c3ccc(Br)cc23)c2cc(F)ccc21`, the growth is 73% (inactive).
Next, `Oc1[nH]c2ccc(Cl)cc2c1N=Nc1nc(N=Nc2c(O)[nH]c3ccc(Cl)cc23)nc(N2CCCCC2)n1`: 22.9% (inactive); `CC(=O)Nc1cc(N2CCOCC2)c2nc(NC(=O)c3[nH]c(C)c(Cl)c3Cl)sc2c1`: 82.5% (inactive).
As for `C#CCN(C)CCCOc1ccc(NCc2ccc(/C=C/C(=O)NO)cc2)cc1Cl`, the growth is -35.7% (active).
Next, `COC(=O)c1ccc(NC2=C(Cl)C(=O)c3nc(C)ccc3C2=O)cc1`: 41.4% (inactive); `Cc1ccc2c(n1)C(=O)C(Cl)=C(Nc1cc(C(F)(F)F)cc(C(F)(F)F)c1)C2=O`: 27.8% (inactive).
The figure for `COC(=O)c1cccc(NC2=C(Cl)C(=O)c3nc(C)ccc3C2=O)c1` is -58.1% (active).
Turning to `COc1cc(C(C)=C(c2ccc(OCCN(C)C)cc2)c2ccc(OCCN(C)C)cc2)ccc1F`, the growth was 105% (inactive).
The figure for `N#Cc1c(-c2cccs2)cc(-c2cnccn2)nc1SCC(=O)N/N=C/c1ccncc1` is 104% (inactive); for `C#Cc1cc(OC)c(C(=O)Nc2ccc(F)cc2C(=O)Nc2cccc(S(=O)(=O)C(F)(F)F)c2)cn1` it is -51% (active); for `NC1=NC2(CCCC2)N(c2ccc(S(=O)(=O)Nc3nccs3)cc2)C(N)=N1` it is 103% (inactive).
The figure for `Cn1cc(-c2nnc(N)nc2-c2c[nH]c3ccc(F)cc23)c2cc(Br)ccc21` is 34.6% (inactive).
`CCCN1C=C/C(=C\C(=O)n2ccc3ccccc32)c2ccccc21`: the growth was 59.1% (inactive).
For the compound `Cc1ccc2c(n1)C(=O)C(Cl)=C(Nc1ccc(C(C)C)cc1)C2=O`, the growth is -53% (active).
Next, `NCCNC(=O)c1cccc(COc2ccccc2NC(=O)c2cc(Cl)c(Cl)[nH]2)c1`: 94.6% (inactive); `Cc1cc(C)cc(NC2=C(Cl)C(=O)c3nc(C)ccc3C2=O)c1`: -62.1% (active); `Cc1nc(/N=C(N)/N=C(\N)c2cccc(Br)c2)sc1C`: 52.3% (inactive).
The figure for `Fc1ccc2nc(-c3cnn4cccnc34)sc2c1` is 49.2% (inactive).
Turning to `COc1ccc(C(=O)c2c(N)c(C#N)cn2-c2ccc(Cl)cc2Cl)cc1`, the growth is 101% (inactive).
Regarding `COc1ccc(C2CC(c3cccc(OCCCCOc4cccc(C5=NOC(c6ccc(OC)cc6)C5)c4)c3)=NO2)cc1` (stereo not drawn), the growth was 89.6% (inactive).
Next, `CCN(CC)CCOc1ccc(C(=C(C)c2ccc(OC)cc2)c2ccc(OCCN(CC)CC)cc2)cc1`: 0.0725% (active).
Turning to `CN1CCN(c2ccc(Nc3nc(NCCCNS(=O)(=O)c4ccccc4)c4sccc4n3)cc2)CC1`, the growth was 79.7% (inactive).
Next, `CC1=C(C)C(=O)C(Nc2cccc(C(=O)OC(C)(C)C)c2)=C(Cl)C1=O`: 12.4% (inactive).
Next, `O=C(/C=C/c1cccc(F)c1)c1cccc(OCCCOc2cccc(C(=O)/C=C/c3cccc(F)c3)c2)c1`: 36.9% (inactive); `CC(Nc1ncnc2ccc(-c3cnc4cnccn34)cc12)c1ccccc1` (stereo not drawn): 5.93% (active).
In the case of `CC1CC(=O)C2=C(C1)Nc1ccc(Br)cc1CC2c1c[nH]c2ccc(Br)cc12` (stereo not drawn), the growth was 32.9% (inactive).
Next, `C[C@@H]1OCC2(CCN(c3cnc(C(=O)Nc4cc(F)cc5cccnc45)cn3)CC2)[C@@H]1N`: 28% (inactive); `C#CCOc1ccccc1C(OC(=O)c1ccccc1)C(=O)NC(C)(C)C(C)(C)C` (stereo not drawn): 68.9% (inactive); `O=C(CSc1nnc(-c2cccs2)n1-c1ccccc1)Nc1ccccc1F`: 84.9% (inactive).
